Activity change, negative = inhibition data for 18 compounds are collected here from PubChem BioAssay AID1259421 (Broad Institute, 2018).

“And” between values parts separate entries of the source, which are not always exact repeats. Identical values can stand only once. About 610 (9.5%) of roughly 6,400 compounds were called active. The sample holds actives, similar compounds and a random draw of the others, so the mix is not that of the screen. Rule as the data show it: active = activity change below about -70%; inconclusive = no clear call, values can overlap the other calls; inactive = above that. Some compounds were tested as several samples or in several runs, with calls that do not always agree.

The nature of this experiment: T. gondii ME49Luc in HeLa cells, luciferase assay, 72 h, no IFN-y (AID 1259421). To be noted: stronger effect = lower value, concentration not given here.
As to `COC1=CC(=O)C(=O)C/C1=C\C=C\c1ccccc1`, the activity change, negative = inhibition is -4.53% (inactive).
The figure for `COc1cc2nc(N3CCCN(C)CC3)nc(NC3CCN(Cc4ccccc4)CC3)c2cc1OC` is -91.5% (active); for `C=CC(=O)Nc1cccc(OC)c1` it is 7.29% (inactive); for `O=C(c1c(O)c2ccc(Cl)cc2[nH]c1=O)C1CC1` it is 3.48% (inactive) and 5.32% (inactive).
With `NC(=O)c1ccc(-c2nc(-c3ccc4c(c3)OCO4)c(-c3ccccn3)[nH]2)cc1`, the activity change, negative = inhibition is -37% (inactive).
For the compound `COc1cc(C)c2c(c1C=O)Oc1c(c(C)c(O)c3c1C(O)OC3=O)OC2=O` (stereo not drawn), the activity change, negative = inhibition is -5.42% (inactive).
The figure for `CN1CC(C(=O)NC2(C)OC3(O)C4CCCN4C(=O)C(Cc4ccccc4)N3C2=O)CC2c3cccc4[nH]cc(c34)CC21` (stereo not drawn) is -10.4% (inactive); for `Cc1cc2c(C(C)C)c(O)c(O)c(C=O)c2c(O)c1-c1c(C)cc2c(C(C)C)c(O)c(O)c(C=O)c2c1O` it is -70.8% (active) and -12.6% (inactive); for `COc1ccc2oc3ccccc3c(=O)c2c1` it is 118% (inactive).
Regarding `COc1cc(NS(C)(=O)=O)ccc1Nc1c2ccccc2nc2ccccc12`, the activity change, negative = inhibition is -35.3% (inactive) and -53.5% (inactive).
Regarding `CNC(=O)c1cnn(-c2nc(N)c3ncn([C@@H]4O[C@H](CO)C(O)C4O)c3n2)c1` (stereo partly drawn), the activity change, negative = inhibition was 7.49% (inactive).
With `CN(C)c1ccc(C(=C2C=CC(=[N+](C)C)C=C2)c2ccc(N(C)C)cc2)cc1` the figure was -90.8% (active) and -81% (active).
Take `Nc1nc(N)c([NH2+][O-])c(OCC2CCCCC2)n1`: the activity change, negative = inhibition is 6.35% (inactive).
The figure for `Oc1ccc([C@@H]2Oc3ccc(O)cc3[C@@H]3CCC[C@@H]32)cc1` is 6.56% (inactive); for `COc1ccc(Cl)cc1C(=O)NCCc1ccc(C(=O)O)cc1` it is 10.3% (inactive); for `C=CC(=O)Nc1cccc(Oc2nc(Nc3ccc(N4CCN(C)CC4)cc3OC)ncc2Cl)c1` it is -35.2% (inactive).
For the compound `C[C@@H]1CC2C3CCC4=CC(=O)C=C[C@]4(C)[C@@]3(F)[C@@H](O)C[C@]2(C)[C@@]1(O)C(=O)CO` (stereo partly drawn), the activity change, negative = inhibition was -4.17% (inactive).
Consider `O=C(Nc1ccccc1)Nc1ccc(-c2ccc(C(=O)[C@@H]3CCC[C@@H]3C(=O)O)cc2)cc1`, for which the activity change, negative = inhibition is 16.1% (inactive).
